Results from PubChem BioAssay (Tox21).
Inconclusive results are not listed. Values without a mark were called inactive. The call rests on the fitted dose curve; in most records, active means well fitted cell-killing curve with a large enough effect in the repeat runs; inconclusive means weak or mixed curves; inactive means flat fitted curve, though single readings scatter.

Test: qHTS assay to identify small molecule antagonists of the estrogen receptor beta (ER-beta) signaling pathway - cell viability counter screen (AID 1259382); further: nearly all actives have a fitted effect of over 55% in size
Settings: ER-beta-UAS-bla HEK293T viability, CellTiter-Glo luminescence, 16 h; series mostly up to 92.4 µM; activity change, negative = cytotoxicity: at the top concentration
Excerpt: U.S. Tox21 Program National Center for Advancing Translational Sciences [NCATS] NIH Chemical Genomics Center [NCGC] U.S. Environmental Protection Agency [EPA] National Institutes of Environmental Health Sciences [NIEHS] National Toxicology Program [NTP] U.S. Food and Drug Administration [FDA] Tox21 Assay Overview: Estrogen receptor (ER), a nuclear hormone receptor, plays an important role in development, metabolic homeostasis and reproduction. Two subtypes of ER, ER-alpha and ER-beta, have similar expression patterns with some uniqueness in both types. Endocrine disrupting chemicals (EDCs) and their interactions with steroid hormone receptors like ER causes disruption of normal endocrine function. To identify the compounds that inhibit ER signaling, an ER-beta-UAS-bla GripTite cell line (Life Technologies, Madison, WI, USA) containing a beta-lactamase reporter gene under the control of an UAS response element was used to screen Tox21 10K compound library. The cytotoxicity of the Tox21 compound library against the ER-beta-bla cell line was tested in parallel by measuring the cell viability using CellTiter-Glo assay in the same wells.
Tox21 Assay Protocol Summary: ER-beta-UAS-bla HEK293T cells were dispensed at 2,000 cells/4 uL of assay medium containing 2% charcoal stripped FBS per well into black wall/clear-bottom 1536-well plates using a Multidrop Combi (ThermoFisher Scientific, Waltham, MA) dispenser. After the assay plates were incubated at a 37C and 5% CO2 for 6 hr, 23 nL of compounds dissolved in DMSO, positive controls or DMSO only was transferred to the assay plate by a Pintool station (Kalypsys, San Diego, CA), followed by addition of 1 uL (1nM as final concentration) of 17-beta-estradiol (E2) in assay medium using a Flying Reagent Dispenser (FRD, Aurora Discovery, San Diego, CA). The plates were incubated at 37C and 5% CO2 for 16 hr. Then 1 uL of LiveBLAzer B/G FRET substrate was added using a Flying Reagent Dispenser, the plates were incubated at room temperature for 2 hours, and fluorescence intensity was measured by an Envision plate reader (PerkinElmer, Shelton, CT). For cell viability readout that measures cytotoxicity, 4 uL/well of CellTiter-Glo reagent was added into the assay plates using a FRD. After 30 min incubation at room temperature, the luminescence intensity in the plates was measured using a ViewLux (PerkinElmer) plate reader.
On the % scale 0 is the no-effect control and ±100 the full control effect.

Row | SMILES | activity change, negative = cytotoxicity
1 | CC(C)=CC=O | 2.64%
2 | CC(C)CCCCCCOC(=O)CCCCC(=O)OCCCCCCC(C)C | -4.8%
3 | OC(CCCN1CCCCC1)(c1ccccc1)c1ccccc1 | -1.18% [at 42.5 µM]
4 | Cc1nc2ccccc2s1 | 0.907%
5 | CCCCCCOC(=O)C(C)C | 3.81%
6 | CC(C)(C)C(=O)C(Oc1ccc(Cl)cc1)n1ccnc1 (stereo not given) | -9.89% [at 42.5 µM]
7 | Nc1nc(Cl)nc2c1ncn2[C@@H]1O[C@H](CO)[C@@H](O)[C@@H]1F | -1.57% [at 42.5 µM]
8 | O=C1OCCN1/N=C/c1ccc([N+](=O)[O-])o1 | -6.93% [at 42.5 µM]
9 | O=S1OCCO1 | 4.31%
10 | O=C(/C=C/c1ccccc1)OCCCc1ccccc1 | 0.66%
11 | Cc1cc(S(=O)(=O)O)ccc1N=Nc1c(O)ccc2ccccc12 | -0.0262%
12 | Brc1cc(-c2ccc(Br)c(Br)c2Br)cc(Br)c1Br | -13.7% [at 42.5 µM]
13 | CC(=N\O)/C(C)=N/O | -21.9%
14 | CN1CCN(c2c(F)cc3c(=O)c(C(=O)O)cn4c3c2OCN4C)CC1 | -1.98% [at 19 µM]
15 | OCC1CC=CCC1 (stereo not given) | -7.99%
16 | C=CC(C)=CCC=C(C)C | 2.3%
17 | CCCCN(CCCC)CCCOC(=O)c1ccc(N)cc1 | -4.63% [at 42.5 µM]
18 | C/C(=N/NC(=O)c1ccncc1)C(=O)O | -2.93% [at 42.5 µM]
19 | O=S(=O)(c1ccccc1)c1ccc(Cl)cc1 | -6.63%
20 | CCNC(=O)N1CCN(CCCC(c2ccc(F)cc2)c2ccc(F)cc2)CC1 | -30.2% [at 42.5 µM]

Row | SMILES | activity change, negative = cytotoxicity
21 | Cc1ccc(/C=N/n2c(-c3ccccc3)csc2=S)cc1 | -7.01% [at 42.5 µM]
22 | Cc1nc2ccccn2c(=O)c1CCN1CCC(C(=O)c2ccc(F)cc2)CC1 | -2.16% [at 42.5 µM]
23 | CC(C)OCC1CO1 (stereo not given) | 2.11%
24 | CC1CN(c2cc3c(cc2F)c(=O)c(C(=O)O)cn3-c2ccc(F)cc2F)CCN1 (stereo not given) | 1.64% [at 8.39 µM]
25 | COc1cc2c(N3CCN(C(=O)Nc4ccc(OC(C)C)cc4)CC3)ncnc2cc1OCCCN1CCCCC1 | -15.7% [at 42.5 µM]
26 | CCCCCCCCCCCCCCC[C@H](O)[C@@H](N)CO | -2.11% [at 42.5 µM]
27 | O=Cc1c(Cl)cccc1Cl | 6.83%
28 | CC1=C(C=O)C(C)(C)CCC1 | -7.36%
29 | C=CCOC(=O)/C=C\C(=O)OCC=C | 3.72%
30 | CO[C@H]1O[C@H](CO)[C@@H](O)[C@H](O)[C@H]1O | -1.19%
31 | O=C(c1ccc(O)cc1)c1ccc(Cl)cc1 | 5.06%
32 | CC(=O)Oc1ccc(C(=C2CCCCC2)c2ccc(OC(C)=O)cc2)cc1 | -5.21% [at 42.5 µM]
33 | CCOC(=O)/C=C/C(=O)O | 7.96%
34 | CC#N | -2.27%
35 | C=C(C)C(=O)OCCOC(=O)CC(C)=O | 1.39%
36 | CC(=O)[C@H]1CC[C@H]2[C@@H]3C=CC4=CC(=O)CC[C@@]4(C)[C@@H]3CC[C@]12C | -14.4% [at 42.5 µM]
37 | CC(=O)Nc1ccc(N)cc1 | 7.09%
38 | O=C(O)c1cccc(O)c1 | -6.4%
39 | CN1C(=O)CC(C)(c2ccccc2)C1=O (stereo not given) | 1.3% [at 42.5 µM]
40 | CCCOCCOCCO | -2.87%
